Data on 40 compounds can be found in PubChem BioAssay.

Unmarked numbers belong to inactive results. How the calls were made is not given here.

For the test, the target named is Pantothenate synthetase (Mycobacterium tuberculosis (strain ATCC 25618 / H37Rv)) (UniProt P9WIL5). The test is described as follows: Recombinant Mtb pantothenate synthetase (PanC) inhibitors, coupled enzyme, confirmatory (AID 375).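 Further: 0% = full reaction with vehicle and 100% = no enzyme background.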 As to conditions: coupled enzyme assay; at 10 µM, active compounds read high.
Pantothenate synthetase (Mycobacterium tuberculosis (strain ATCC 25618 / H37Rv)), sequence (P9WIL5 whole entry, looked up): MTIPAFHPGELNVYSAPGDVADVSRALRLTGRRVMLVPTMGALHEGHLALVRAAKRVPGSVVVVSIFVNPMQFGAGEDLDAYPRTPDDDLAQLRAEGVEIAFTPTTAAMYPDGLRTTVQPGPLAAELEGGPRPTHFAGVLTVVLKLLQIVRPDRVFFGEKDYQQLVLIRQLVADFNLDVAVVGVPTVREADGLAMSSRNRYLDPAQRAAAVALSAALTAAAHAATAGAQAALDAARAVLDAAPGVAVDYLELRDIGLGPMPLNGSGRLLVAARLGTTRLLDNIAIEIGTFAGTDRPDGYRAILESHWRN
Regarding `CC(C)OC(=O)CN1C(=O)C(C)(C)Oc2ccc(C(=O)NC3CC3)cc21`, the inhibition is 0%. With `COc1cccc(Nc2c(F)c(F)c(F)c(F)c2C(=O)O)c1`, the inhibition is 7%. `Nc1nc(-c2ccc(Cl)cc2)cc(C(F)(F)F)n1`: the inhibition is 0%.

With `CC1Cc2ccccc2N1Cc1cc(=O)n2ccsc2n1` (stereo not given), the inhibition was 0%.

As to `COc1ccc(OC)c(Nc2ncnc3c2cnn3-c2ccccc2)c1`, the inhibition was 0%.

For the compound `CCCC(OC(=O)CN1C(=O)COc2ccccc21)C(=O)NC1CCCC1` (stereo not given), the inhibition was 0%.

`Cc1ccc(CS(=O)(=O)CCC(=O)NCC2CCCO2)cc1` (stereo not given): the inhibition was 0%. Then `Cc1c(CNCc2cccs2)c(C(=O)O)c(C)n1Cc1ccccc1`, with 0%; and `COc1ccc(N(C)C(=O)CCS(=O)(=O)c2cccc3nonc23)c(OC)c1`, with 0%. For `Cc1ccc2[nH]c(=O)c(CN(CCCO)S(=O)(=O)c3c(C)ccc4nsnc34)cc2c1`, the inhibition is 6%.

As to `CCS(=O)(=O)c1ccc(S(=O)(=O)CC)s1`, the inhibition is 0%.

For the compound `O=C(CCN1CCOCC1)Nc1ccc2c(c1)CCC2`, the inhibition was 4%. Then `COCCNC(=O)c1cc(-c2cccs2)on1`, with 0%; and `Nc1nc(F)nc2c1ncn2[C@@H]1O[C@H](CO)[C@@H](O)[C@@H]1O`, with 0%. To `O=C(Nc1ccon1)c1cc(-c2ccccc2)nc2ccccc12` belongs 0%. Then `Fc1cccc(Nc2cc(-n3cccn3)ncn2)c1`, with 3%; and `Oc1ccc2[nH]cnc2c1CN1CCCCC1`, with 0%; and `CC(C(=O)Oc1ccc2c(c1)OCO2)N1C(=O)c2ccccc2C1=O` (stereo not given), with 5%. As for `CCN1CCc2c(C#N)c(N3CCOCC3)nc(NCc3ccccc3)c2C1`, the inhibition is 0%.

For the compound `CCNCc1cc2cc(C)ccc2[nH]c1=O`, the inhibition is 0%. As to `Cc1ccc(CCNC(=O)C2CCCN(S(=O)(=O)c3cnc[nH]3)C2)cc1` (stereo not given), the inhibition was 2%.

`O=C(NC1CCCc2ccccc21)C1CCN(c2nnc(-n3cccc3)s2)CC1` (stereo not given): the inhibition was 0%. On to `Cn1c(=O)c2c(nc(SCCCC#N)n2Cc2c(F)cccc2Cl)n(C)c1=O`, for which the inhibition was 0%.

With `c1ccc(Cc2nnc3n2CCCCC3)cc1`, the inhibition was 6%. Then `CCOc1ccccc1NC(=O)NC1CCN(CC(=O)Nc2ccc3c(c2)OCCO3)CC1`, with 0%. Then `CC(C)n1c(NCc2c[nH]c3ccccc23)nc2ccccc21`, with 0%; and `CN1C(C(=O)Nc2ccccn2)=C(O)c2ccccc2S1(=O)=O`, with 9%.

`COc1ccc(CC(=O)NCc2ccccc2)cc1S(=O)(=O)N1CCOCC1`: the inhibition is 0%. Then `CCc1nc2scc(-c3ccccc3)c2c(=O)n1N`, with 5%.

For the compound `OCCN1CCN(CCCN2c3ccccc3Sc3ccc(C(F)(F)F)cc32)CC1`, the inhibition was 2%.

In the case of `CCOc1ccc(N2C(=O)CC(N3CC(C)OC(C)C3)C2=O)cc1` (stereo not given), the inhibition was 0%. Consider `COc1ccc(C)cc1S(=O)(=O)N1CCN(S(=O)(=O)c2cc(C)ccc2OC)CC1`, for which the inhibition was 5%. Then `CCn1cc(C(=O)O)c(=O)c2cnc(N3CCNCC3)nc21`, with 1%. To `O=C(NC(=O)c1cccc(F)c1)OC[C@@H]1CCCN2CCCC[C@H]12` belongs 0%.

On to `O=C(NC1CCCCC1)C1CCCN1C(=O)NCc1ccccc1` (stereo not given), for which the inhibition was 4%.

`CN(C)c1nc(OCCOC(=O)Nc2ccc(Cl)cc2Cl)nc(N(C)C)n1`: the inhibition is 0%. To `COc1ccc(-c2nn3c(-c4cccc(C)c4)nnc3s2)cc1OC` belongs 4%; to `COc1ccccc1NC(=O)c1oc2ccccc2c1NC(=O)c1cc(OC)c(OC)c(OC)c1`, 0%.

With `COCCOc1nc2ccccc2nc1C`, the inhibition was 0%. As to `CC1=C(C(=O)OC(C)C)C(C2CC=CCC2)NC(=O)N1` (stereo not given), the inhibition is 6%.
